Data taken from PubChem BioAssay AID1159580 (chemical genetic matrix, 2015).
About 2,000 (36%) of roughly 5,500 compounds were called active. Another 18% or so got no clear call; they are omitted. No stated cut-off is given here; in the data, active means normalized growth mostly below about 0.91 (no sharp cut-off); inconclusive means no clear call, values can overlap the other calls; inactive means mostly above about 0.92. The list shows a part of the results.

Experiment: chemical genetic growth profiling, strain panel (AID 1159580);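 further: tested at 20 µM; growth read once vehicle control cultures reached saturation at 30 °C; 1 = growth at the plate median or of vehicle wells; lower values mean less growth of the strain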
Settings: S. cerevisiae deletion strains, growth OD

Measured: normalized growth

FC(F)(F)c1c2c(nc3cc(-c4ccco4)nn13)CCC2
active: locus YHR030C, strain SLT2, hits give low values 0.702 | locus YLR113W, strain HOG1, hits give low values 0.802
inactive: locus YAR019C, strain CDC15, hits give low values 0.965 | locus YBL105C, strain PKC1, hits give low values 0.973 | locus YBR135W, strain CKS1, hits give low values 0.964 | locus YBR136W, strain MEC1, hits give low values 0.971 | locus YBR160W, strain CDC28, hits give low values 0.975 | locus YDL017W, strain CDC7, hits give low values 0.971 | locus YDL028C, strain MPS1, hits give low values 0.971 | locus YDL101C, strain DUN1, hits give low values 0.967 | locus YDL108W, strain KIN28, hits give low values 0.967 | locus YDL132W, strain cdc53, hits give low values 0.96 | locus YDL214C, strain PRR2, hits give low values 0.9 | locus YDR052C, strain DBF4, hits give low values 0.966 | locus YDR054C, strain cdc34, hits give low values 0.952 | locus YDR226W, strain ADK1, hits give low values 0.968 | locus YDR477W, strain SNF1, hits give low values 0.882 | locus YER123W, strain YCK3, hits give low values 0.858 | locus YER133W, strain GLC7, hits give low values 0.912 | locus YFL009W, strain cdc4, hits give low values 0.968 | locus YFL029C, strain CAK1, hits give low values 0.96 | locus YFR003C, strain YPI1, hits give low values 0.976 | locus YFR019W, strain FAB1, hits give low values 0.959 | locus YFR028C, strain CDC14, hits give low values 0.969 | locus YGR040W, strain KSS1, hits give low values 0.875 | locus YGR052W, strain FMP48, hits give low values 0.942 | locus YGR092W, strain DBF2, hits give low values 0.815 | locus YHR079C, strain IRE1, hits give low values 0.891 | locus YHR082C, strain KSP1, hits give low values 0.896 | locus YHR205W, strain SCH9, hits give low values 0.825 | locus YIL147C, strain SLN1, hits give low values 0.971 | locus YJL095W, strain BCK1, hits give low values 0.819 | locus YJL128C, strain PBS2, hits give low values 0.92 | locus YJL157C, strain FAR1, hits give low values 0.869 | locus YJR016C, strain ILV3, hits give low values 0.973 | locus YJR066W, strain TOR1 (second series), hits give low values 0.987 | locus YJR066W, strain TOR1, hits give low values 0.833 | locus YKL048C, strain ELM1, hits give low values 0.941 | locus YKL067W, strain YNK1, hits give low values 0.879 | locus YKL101W, strain HSL1, hits give low values 0.928 | locus YKL193C, strain SDS22, hits give low values 0.959 | locus YKL203C, strain TOR2, hits give low values 0.901 | locus YLR133W, strain CKI1, hits give low values 0.884 | locus YLR403W, strain SFP1, hits give low values 0.855 | locus YML070W, strain DAK1, hits give low values 0.906 | locus YMR001C, strain CDC5, hits give low values 0.966 | locus YMR205C, strain PFK2 (second series), hits give low values 0.891 | locus YMR277W, strain FCP1, hits give low values 0.963 | locus YNL006W, strain LST8, hits give low values 0.97 | locus YNL020C, strain ARK1, hits give low values 0.851 | locus YNL161W, strain CBK1, hits give low values 0.974 | locus YNL183C, strain NPR1, hits give low values 0.816 | locus YNL207W, strain RIO2, hits give low values 0.96 | locus YNL222W, strain SSU72, hits give low values 0.97 | locus YNL307C, strain MCK1 (second series), hits give low values 0.861 | locus YOL078W, strain AVO1, hits give low values 0.961 | locus YOL136C, strain PFK27, hits give low values 0.884 | locus YOR061W, strain CKA2, hits give low values 0.865 | locus YOR119C, strain RIO1, hits give low values 0.921 | locus YOR231W, strain MKK1, hits give low values 0.883 | locus YOR329C, strain SCD5, hits give low values 0.976 | locus YPL031C, strain PHO85, hits give low values 0.869 | locus YPL153C, strain RAD53, hits give low values 0.889 | locus YPL204W, strain HRR25, hits give low values 0.87 | locus YPL209C, strain IPL1, hits give low values 0.972 | locus YPL256C, strain CLN2, hits give low values 0.891 | locus YPR025C, strain CCL1, hits give low values 0.968 | locus YPR106W, strain ISR1, hits give low values 0.959 | locus YPR111W, strain DBF20, hits give low values 0.958 | strain NNK1, hits give low values 0.959 | strain TSCII, hits give low values 0.969
